HP1b binding inh = inhibitors of HP1-beta chromodomain binding to methylated histone tails | AID 540317 | Potency, µM (titrated, usually from 114 µM), hits mostly inhibitors | hit rate 0.56% among 390,000 | P83916 | AlphaScreen HP1-beta / biotin-H3K9me3 peptide binding; further: nearly all actives have a fitted effect of over 70% in size
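Compound inhibition of the preformed complex between 50 nM HP1-beta and 50 nM biotinylated H3K9me3 peptide was read by AlphaScreen. Buffer was PBS pH 7.4 with 0.01% Tween-20. Incubations ran 30 min at room temperature, with 10 ug/mL donor/acceptor beads.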
TDP1 block = TDP1 (human) enzyme inhibition; Q9NUW8; recombinant TDP1, AlphaScreen DNA substrate cleavage; Potency, µM (doses to about 130 µM), usual class: inhibitors; hit rate 0.28% among 350,000; further: nearly all actives have a fitted effect of over 40% in size
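Tdp1 1 nM final; 15 min RT w/ cpd; substrate 15 nM, 5 min; beads 10 ug/ml, 10 min; AlphaScreen read. Neg ctrl: no enzyme.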
JMJD2A Tudor = inhibitors of human JMJD2A Tudor domain. O75164. AlphaScreen JMJD2A-Tudor / H3K4me3 peptide binding. Potency, µM (highest dose often 114 µM), hits mostly inhibitors. hit rate 4.4% among 390,000; further: nearly all actives have a fitted effect of over 50% in size
Sfp PPTase inh = blocks B. subtilis Sfp PPTase activity; Potency, µM, most hits filed as inhibitors; Biochemical Sfp PPTase activity, qHTS; hit rate 3.5% among 310,000;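 further: the enzyme is Sfp with the accession as filed and its product quenches rhodamine fluorescence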
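Fluorescence-quenching assay: 15 nM Sfp-PPTase preincubated 15 min at room temperature with compound, then 5 uM rhodamine-CoA and 12.5 uM BHQ-2-labelled YbbR peptide added. Fluorescence (ex 525/em 598 nm) read at start and after 30 min; difference gives rate.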
BAZ2B block = BAZ2B (human) inhibition; Potency, µM (doses to about 114 µM), usual class: inhibitors; hit rate 4.4% among 360,000; AlphaScreen BAZ2B-H3K14Ac peptide displacement; Q9UIF8; further: nearly all actives have a fitted effect of over 60% in size
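AlphaScreen displacement: compounds (up to 110uM) incubated 30 min at room temperature with a preformed 50 nM BAZ2B/50 nM biotinylated H3K14Ac peptide complex in PBS pH 7.4 with Tween-20. Donor and acceptor beads at 10 ug/mL final added, 20 min light-protected before reading.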
G9a inh = inhibitors of human histone lysine methyltransferase G9a; Q96KQ7; AID 504332; hit rate 8.8% among 350,000; Potency, µM (highest dose often 102 µM), usual class: inhibitors; G9a H3K9 monomethylation, AlphaScreen, 2 h; further: nearly all actives have a fitted effect of over 75% in size
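Quantitative HTS format: methyltransferase activity on a biotin-tagged H3K9 peptide is measured by AlphaScreen, using a rabbit anti-monomethyl-H3K9 antibody with streptavidin donor and anti-IgG acceptor beads. Final levels are 20 nM enzyme, 500 nM peptide, 20 uM SAM; 2 h RT.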
Numbers stand for hits; i = inactive; ? = inconclusive; nt = no result shown; [ ] = remark or other dose. Compounds with a hit are over-represented: about 12% of the library has one in this group of screens. The call rests on the fitted dose curve; in most records, active means well fitted curve in the direction sought with a large enough effect; inconclusive means small, poorly fitted or top-dose-only effect, or another doubt; inactive means no such curve, though single readings can be large; an effect the other way counts as inactive or inconclusive.

SMILES | HP1b binding inh | TDP1 block | JMJD2A Tudor | Sfp PPTase inh | BAZ2B block | G9a inh
CN(CC(=O)Nc1cccc(F)c1)C(=O)c1csc2c1CCCC2 | i | nt | i | nt | i | i[0.501 µM]
O=C(NC(=S)NCc1ccccc1)c1cccc(Cl)c1 | i | i | i | i | i | nt
O=C(NCCNC(=O)c1ccc(F)cc1)c1ccc(F)cc1 | i | nt | i | nt | nt | nt
CCOC(=O)c1c(C)[nH]c2ccc3c(c12)CN1CCc2cc(OC)ccc2[C@@H]1O3 | nt | i | nt | ? | nt | nt
CN(C)c1ccc(CNc2ccc3c(c2)ncn3C(C)(C)C)cc1 | 35.5µM | nt | 14.1µM | i | 15.8µM | 22.4µM
O=C(/C=C/c1ccccc1)NNc1ccc(Cl)cc1 | i | i | i | i | ? | 8.9µM
CCOc1ccc(S(=O)(=O)NCC(c2ccco2)S(=O)(=O)c2ccc(F)cc2)cc1 (stereo not drawn) | i | i | i | nt | i | i
CC(=O)Nc1cccc(C(=O)OC(C)C(=O)N2CCc3ccccc32)c1 (stereo not drawn) | i | nt | i | nt | i | i[0.501 µM]
CCCc1sc(N2CCCC(C(N)=O)C2)nc1-c1ccccc1 (stereo not drawn) | ? | i | 28µM | i | ? | i
Cc1cccc(CN2C(=O)N(c3ccc(C(C)C)cc3)S(=O)(=O)c3ccccc32)c1 | i | i | i | nt | i | i
CC(OC(=O)CCN=C1NS(=O)(=O)c2ccccc21)C(=O)Nc1ccc(F)cc1 (stereo not drawn) | i | i | i | nt | i | i
C=CCOc1c(Br)cc(CNc2ccc(NC(=O)C(C)C)c(OC)c2)cc1OC | i | i | 35µM | i | ? | i[0.501 µM]
COc1cc2c(C#N)c(N3CCc4ccccc4C3)nc(N)c2c(N)n1 | i | i | 4.5µM | 35µM | ? | i[12.7 µM]
CC(C)(C)C(=O)Nc1ccc(-c2nc3ccccc3s2)cc1 | i | i | i | nt | i | i
COc1ccccc1-c1cc(C(=O)Nc2sc3c(c2C#N)CCCC3)no1 | ? | i | i | nt | i | 3.2µM
Cc1ccccc1Nc1c(-c2ccc(N3CCOCC3)cc2)nc2ccccn12 | ? | i | 28µM | nt | 18µM | 16µM
COC(=O)CN1C(=S)N(C)C(=O)/C1=C/c1cccs1 | i | i | i | i | i | i
COc1ccc(N2CCN(C(=O)CCc3c[nH]c4ccccc34)CC2)cc1 | i | i | i[11.4 µM] | i | ? | 56µM
CCC(Sc1nnc2c(n1)[nH]c1ccccc12)C(=O)Nc1ccccc1OC (stereo not drawn) | i | nt | i | nt | i | i
CNc1oc(-c2ccccc2)nc1S(=O)(=O)c1ccc(C)cc1 | i | i | i | i | i | ?
CN(CCOc1ccccc1)CC(=O)Nc1cccc(C#N)c1 | i | i | i | i | i | i
C1=C(CN2CCOCC2)COc2c1cccc2OC[C@@H]1CNCCO1 | nt | i | nt | i | nt | nt
O=C(O)CNC(=O)CC1S/C(=N/N=C2/NC(=O)CS2)NC1=O (stereo not drawn) | i | 40µM | 22µM | 32µM | 20µM | 28µM
CCOc1ccccc1N1Cc2cc(C)c(C)cc2C1 | i | i | i | i | i | ?
O=C(CN(Cc1ccc(F)cc1)C(=O)CCC(=O)Nc1nccs1)NCc1ccccc1 | i | nt | i | i | i | i
SMILES | HP1b binding inh | TDP1 block | JMJD2A Tudor | Sfp PPTase inh | BAZ2B block | G9a inh
COc1ccccc1C(=O)NCCC(=O)Nc1ccc(OC(F)(F)F)cc1 | i | i[0.0935 µM] | i | i | i | i
CCOC(=O)C(=N/O)/C(C)=N/NC(=O)C(=O)Nc1cc(Cl)ccc1Cl | i | nt | ? | i | 18µM | i
N=C(N)c1ccc(N=Nc2c(O)ccc3c2[nH]c2ccccc23)cc1 | 70.8µM | nt | 56.2µM | nt | nt | nt
COc1ccc(NC(=O)CSC2=Nc3ccccc3C3=NC(CCC(=O)NCc4ccco4)C(=O)N23)cc1 (stereo not drawn) | i | i | i | nt | i | i
COC(=O)C1=C(C)N(Cc2ccccc2)C2=C(C(C)=O)C(c3ccccc3)[C@@](O)(C(=O)OC)C(=O)N2C1c1ccccc1 (stereo partly drawn) | nt | i[21 µM] | nt | i | nt | nt
COc1ccc(N2C(=O)CC(Nc3cccc(C(C)=O)c3)C2=O)cc1OC (stereo not drawn) | i | i | i | i | i | 18µM
CCN1CCN(c2ncnc3c2sc(=S)n3-c2ccccc2)CC1 | i | i | i | i | i | 50.1µM
N#Cc1c(N)[nH]c(=S)c(C#N)c1-c1ccccc1 | i | i | ? | 39.8µM | nt | 1.12µM
Cc1ccc(N=C2C(=O)Nc3ccccc32)cc1 | i | nt | i | i | i | i
Cc1c2c(c(C)n1C)C(C(=O)NC1CCCCC1)N(Cc1ccccc1)C2=O (stereo not drawn) | i | i | i | i | nt | 50.1µM
CCn1c(Cc2ccccc2)nnc1SCC(=O)Nc1nccs1 | i | i | i | i | i | i[2.33 µM]
Cc1ccc(N=CC2=C(O)CC(c3ccco3)CC2=O)cc1 (stereo not drawn) | i | i | i | i | i | nt
CCSc1cc(C2C(C(=O)OC)=C(C)NC3=C2C(=O)CCC3)c(C)o1 (stereo not drawn) | ? | i | ? | i | ? | 7.08µM
O=C(CN1CCCCCC1)N/N=C/c1ccc(Cl)c(Cl)c1 | i | i | 8.9µM | i | 50µM | 13µM
Cc1ccc(N=Nc2c(N)n[nH]c2N)cc1 | i | nt | ? | i | ? | 35µM
CCOc1ccc(N2C(=O)CC(Sc3nc4ccc(OCC)cc4s3)C2=O)cc1 (stereo not drawn) | i | nt | i | nt | nt | nt
CN1CCN(NC(=O)/C=C/c2ccc(Br)cc2)CC1 | i | i | i | i | i | i
N#C/C(C(=O)NCc1ccco1)=C1/SC(Cc2ccc(Cl)cc2)C(=O)N1c1ccccc1 (stereo not drawn) | i | i | i | 39.8µM | i | i
CC(=O)N=c1sc2nc3ccccc3nc2n1N(C(C)=O)C(C)=O | ? | i | 7.9µM | 45µM | 50µM | ?
O=C(CCN1C(=O)/C(=C/c2cccs2)SC1=S)N1CCCCC1 | ? | nt | ? | i | 8.9µM | 10µM
O=[N+]([O-])c1cc(C(F)(F)F)cc([N+](=O)[O-])c1NCCCN1CCOCC1 | i | i | i | i | i | i
CCOC(=O)N1CCC(N(CCN(C)C)C(=S)Nc2ccccc2Cl)CC1 | i | i | i | i | i | i
COc1ccc(/C=N/NS(=O)(=O)c2ccc(F)cc2)cc1CN1CCSCC1 | i | i | i | i | i | ?
O=C(CSc1nnc([C@@H]2CCCN2)o1)c1ccc(Cl)cc1 | i | i | ? | i | i | 40µM
COC(=O)c1cc(C(=O)N2CCN(c3cccc(C)c3C)CC2)cc([N+](=O)[O-])c1 | ? | i | ? | i | ? | nt
SMILES | HP1b binding inh | TDP1 block | JMJD2A Tudor | Sfp PPTase inh | BAZ2B block | G9a inh
N#C/C(=C\c1ccco1)C(=O)Nc1cccc2ncccc12 | i | i | i | i | i | 50.1µM
Nc1ccc(N=Nc2ccccc2O)c(N)c1 | ? | nt | 35µM | nt | nt | nt
O=C(CN1CCN(CC(=O)Nc2ccccc2Cc2ccccc2)CC1)Nc1ccccc1Cl | i | i | i | i | i | i
Cc1ccc(-c2csc(N3CCN(CCCn4c(C(F)(F)F)nc5ccccc54)CC3)n2)cc1 | i | nt | i | i | i | 45µM
CCCn1c(=N)n(CC(O)c2ccco2)c2ccccc21 (stereo not drawn) | i | i | i | i | i | i
COc1ccc(CN2CCCCCC2)cc1OC | i | nt | ? | nt | nt | nt
CCC(C)NC(=O)c1[nH]c2cc(OC)ccc2c1Sc1ccc(C)cc1 (stereo not drawn) | i | i | i | nt | i | i

Assay outcomes as filed in PubChem BioAssay.
